Rows were chosen to be rich in hits. Some 19% of all compounds tested hit in one or more screens of this group.
Pf growth 48h: Primary qHTS for delayed death inhibitors of the malarial parasite plastid, 48 hour incubation | Potency, µM (highest dose often 28.7 µM), most hits filed as inhibitors | AID 504832, 2011 | P. falciparum luciferase growth in erythrocytes, 48 h | actives 5.9% (n = 310,000)
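Cell-based growth assay: transgenic P. falciparum expressing firefly luciferase, cultured in red cells within RPMI 1640 containing 0.5% w/v Albumax, 24 mM bicarbonate and gentamycin. A drop in luciferase activity indicates inhibition.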
Cycloheximide cs: Cycloheximide Counterscreen for Small Molecule Inhibitors of Shiga Toxin | max response, % | cell reporter, cycloheximide protein synthesis inhibition counterscreen | actives 12% (n = 300,000) | AID 2314, 2010; in the data active = max response mostly above about 13%, no sharp cut-off; inactive = mostly below about 14%; also: read at 38.3 µM for the half of the compounds with a filed dose
Pf growth 96h: Primary qHTS for delayed death inhibitors of the malarial parasite plastid, 96 hour incubation; P. falciparum luciferase reporter growth, 96 h; Potency, µM (titrated, usually from 28.7 µM), most hits filed as inhibitors; actives 6.9% (n = 320,000); AID 504834, 2011
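Luminescence readout: decreased luciferase signal marks inhibited growth of reporter-expressing P. falciparum in infected red cells (2% hematocrit, 0.05% parasitemia final), exposed to compound two generations (96 h, 37 C, 5% CO2).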
Marburg entry inh: qHTS for inhibitors of binding or entry into cells for Marburg Virus; Potency, µM (doses to about 37.8 µM), most hits filed as inhibitors; AID 540276, 2011; Marburg virus pseudotyped entry inhibition, cell reporter; actives 1.8% (n = 300,000); calls by dose curve; tested in HEK293 cells
LASV entry inh: qHTS for Inhibitors of binding or entry into cells for Lassa Virus; Lassa virus pseudotype entry inhibition, cell reporter; actives 1.2% (n = 300,000); Potency, µM (doses to about 37.9 µM), hits mostly inhibitors; AID 540256, 2011; calls by dose curve; tested in HEK293 cells; also: nearly all actives have a fitted effect of over 50% in size
Shiga toxin inh: A qHTS for Small Molecule Inhibitors of Shiga Toxin; inhibition, % at 38.7 µM; AID 2315, 2010; Vero cells, Shiga toxin protein synthesis inhibition reporter; actives 9.2% (n = 290,000); in the data active = inhibition mostly above about 28%, no sharp cut-off; inactive = mostly below about 43%
Large screens that a line does not name were inactive. Unless noted, calls follow the shape of the dose curve; as a rule, active = well fitted inhibition curve with a large enough effect; inconclusive = small, poorly fitted or top-dose-only effect, or another doubt; inactive = no such curve, though single readings can be large or run the other way.

COc1cc2[nH]c3c(Cl)ncnc3c2cc1OC	Pf growth 48h inconclusive, Pf growth 96h inconclusive, LASV entry inh inconclusive
O=C1CCC(c2ccc3ccccc3c2)O1 (configuration not stated)	none (no result: Pf growth 48h, Cycloheximide cs, Pf growth 96h, Shiga toxin inh)
CCOC(=O)c1cn(CC(=O)Nc2cccc(Cl)c2C)nn1	Marburg entry inh inconclusive
CN1CCN(c2nc3c(c(=O)[nH]c(=O)n3C)n2Cc2ccc(Cl)cc2)CC1	Pf growth 48h inconclusive, Pf growth 96h inconclusive (no result: Marburg entry inh, LASV entry inh)
COCCN1C(=O)c2ccc(C(=O)Nc3cccnc3)cc2C1=O	Pf growth 96h inconclusive
Cc1cc(NC(=O)c2c(Cl)cccc2Cl)no1	none (no result: Marburg entry inh, LASV entry inh)
COc1ccc(OC)c(NP2(=O)OCC(C)([N+](=O)[O-])CO2)c1 (configuration not stated)	Marburg entry inh inconclusive (no result: Pf growth 48h, Cycloheximide cs, Pf growth 96h, Shiga toxin inh)
Cc1ccc(NC(=O)c2ccc(-n3cncn3)c([N+](=O)[O-])c2)cc1	Pf growth 48h inconclusive, Pf growth 96h inconclusive
N[C@@H](Cc1cc(Br)c(O)c(Br)c1)C(=O)O	none
c1ccc(C2Oc3ccccc3C3CC(c4cccs4)=NN32)cc1 (configuration not stated)	Cycloheximide cs 56, Marburg entry inh inconclusive, Shiga toxin inh 105
CCCCCCN1CCN(C2CN(Cc3ccc(C)cc3)S(=O)(=O)C2)CC1 (configuration not stated)	LASV entry inh 6.3µM (no result: Pf growth 48h, Cycloheximide cs, Pf growth 96h, Marburg entry inh, Shiga toxin inh)
Cn1nc(-c2ccc(C(=O)NC3CCCCC3)cc2)c2ccccc2c1=O	Pf growth 48h 5.2µM (no result: LASV entry inh)
O=C(Nc1ccc(S(=O)(=O)N2CCCC2)cc1)c1cnccn1	none
COc1ccc(Cn2nnc3c(=O)[nH]c(C4CCCN(C(=O)c5ccccc5)C4)nc32)cc1 (configuration not stated)	Pf growth 48h inconclusive, Pf growth 96h 12µM (no result: Marburg entry inh, LASV entry inh)
COc1cc(CCC(=O)Nc2ccc(S(=O)(=O)N3CCOCC3)cc2)cc(OC)c1OC	Pf growth 96h inconclusive (no result: Cycloheximide cs, Marburg entry inh, LASV entry inh, Shiga toxin inh)
CC(/C=N/Nc1nc(C)cc(C)n1)=C\c1ccc(C(C)C)cc1	Pf growth 48h 10µM, Cycloheximide cs 35, Pf growth 96h inconclusive, Marburg entry inh inconclusive, Shiga toxin inh 59
CCc1c(C)nc2ncnn2c1N1CCC(C(=O)Nc2ccc(C)cc2)CC1	Pf growth 48h inconclusive, Pf growth 96h 12µM, Marburg entry inh inconclusive
CN(C)c1ccc(C(=O)C(O)c2ccccc2Cl)cc1 (configuration not stated)	Marburg entry inh inconclusive (no result: Pf growth 48h, Cycloheximide cs, Pf growth 96h, Shiga toxin inh)
Cc1ccc(-c2nnc(SCC(=O)N/N=C/c3ccccc3C(=O)O)n2-c2ccccc2)cc1	none (no result: Marburg entry inh, LASV entry inh)
CC(=O)Nc1ccc(OS(=O)(=O)c2ccc([N+](=O)[O-])cc2)cc1	Pf growth 48h 13.1µM (no result: Marburg entry inh, LASV entry inh)
CCN(CC)S(=O)(=O)c1ccc2c(c1)N(CC(=O)N1CCN(c3ccc(Cl)cc3)CC1)C(=O)CO2	none (no result: Pf growth 48h, Cycloheximide cs, Pf growth 96h, Marburg entry inh, Shiga toxin inh)
Cc1ccc(C(=O)Cn2c(-c3ccccc3)noc2=O)cc1	none (no result: Marburg entry inh, LASV entry inh)
Nc1ccc(-c2nnc(-c3ccc(N)cc3)o2)cc1	Cycloheximide cs 48.4, LASV entry inh inconclusive, Shiga toxin inh 72.6
CN1CCN(c2nc3c(c(=O)n(C)c(=O)n3C)n2Cc2ccc(Cl)cc2)CC1	Pf growth 96h 0.117µM (no result: Marburg entry inh, LASV entry inh, Shiga toxin inh)
N#Cc1ccc(CN2CCN(C(=O)c3ccc(S(=O)(=O)N4CCCCCC4)cc3)CC2)cc1	Pf growth 48h 13.1µM, Pf growth 96h inconclusive (no result: Cycloheximide cs, Marburg entry inh, LASV entry inh, Shiga toxin inh)
O=C(NC(=S)N1CCN(c2ccc(C(F)(F)F)cc2[N+](=O)[O-])CC1)c1cccs1	Pf growth 96h 4.15µM
CCCn1c(CCC(=O)Nc2cccc(C)c2C)nc2cccnc21	none (no result: Pf growth 48h, Cycloheximide cs, Pf growth 96h, Shiga toxin inh)
COc1ccccc1C(=O)Nc1ccc(S(=O)(=O)Nc2nccs2)cc1	none
O=c1[nH]c(C2CCN(S(=O)(=O)c3ccccc3)CC2)nc2c1nnn2Cc1cccc(Cl)c1	Pf growth 48h inconclusive, Marburg entry inh inconclusive, LASV entry inh inconclusive
Cc1ccccc1OCCCCCNCCO	none (no result: Pf growth 96h)
Oc1cccc(-c2nc(-c3cccs3)c(-c3cccs3)[nH]2)c1	Marburg entry inh inconclusive (no result: Pf growth 48h, Cycloheximide cs, Pf growth 96h, Shiga toxin inh)
Cc1ccc(-c2nc(Nc3ccc(N4CCOCC4)cc3)c3ccccc3n2)cc1	Pf growth 48h 13.1µM, Pf growth 96h inconclusive, LASV entry inh inconclusive, Shiga toxin inh 52.4
O=C1OC(c2ccc(F)cc2)=C/C1=C\c1ccc(O)cc1	Cycloheximide cs 14 (no result: Marburg entry inh, LASV entry inh)
COc1ccc(-c2cc(C(F)(F)F)n3nc(-c4ccc(Cl)cc4)cc3n2)cc1OC	none (no result: Pf growth 48h, Cycloheximide cs, Pf growth 96h, Shiga toxin inh)
CC(C)c1ccccc1OCCCCCNCCO	Pf growth 48h 4.15µM, Pf growth 96h 4.15µM, Marburg entry inh inconclusive, LASV entry inh inconclusive
Cc1cc(C)c(NN=c2c(=O)c3ccccc3c2=O)c(C)c1	Cycloheximide cs 30, LASV entry inh inconclusive (no result: Pf growth 48h)
Oc1c(Br)cc(/C=N/Nc2nncc3ccccc23)cc1Br	Cycloheximide cs 30
Cc1csc(NC(=O)c2cc(C)nc3ccccc23)n1	none
CC(C)(O)/C=C/C(=O)C(C)(O)C1C(O)CC2(C)C3CC=C4C(C=C(O)C(=O)C4(C)C)C3(C)C(=O)CC12C (configuration not stated)	Marburg entry inh 0.11µM, LASV entry inh 0.32µM (no result: Pf growth 48h, Cycloheximide cs, Pf growth 96h, Shiga toxin inh)
Cc1n[nH]c(=O)c2c(NC(=O)CSc3nc4ccccc4c(=O)n3CCCO)oc(C)c12	none
Cc1ccc(-n2nc3c(c2NC(=O)c2cccs2)CSC3)cc1	Pf growth 48h inconclusive, Pf growth 96h inconclusive, LASV entry inh inconclusive
O=S(=O)(c1c(F)cccc1F)N1CCN(C(=S)NCc2ccc3c(c2)OCO3)CC1	Pf growth 48h 2.1µM, Pf growth 96h 2.1µM
COc1ccc(-c2cc(C(=O)Nc3cc(Cl)ccc3OC)no2)cc1	Marburg entry inh inconclusive, LASV entry inh inconclusive
CC(=O)Nc1ccc(OS(=O)(=O)c2ccc(Cl)cc2)cc1	Pf growth 48h inconclusive, Shiga toxin inh 39.6
Cc1[nH]nc(SCC(=O)N2CCOCC2)c1[N+](=O)[O-]	none
CN(C)CCC=C1c2ccccc2C(C)(C)c2ccccc21	Pf growth 48h inconclusive, Pf growth 96h 6.7µM (no result: Cycloheximide cs, Marburg entry inh, LASV entry inh, Shiga toxin inh)
COc1ccc(C2CC(c3ccccc3)=NN2C(=O)COC(=O)C2(C)CC2(Cl)Cl)cc1 (configuration not stated)	Pf growth 48h inconclusive, Pf growth 96h 9.3µM, Marburg entry inh inconclusive
O=C(Nc1ccc2c(c1)CCC2)c1cnccn1	Cycloheximide cs 46, LASV entry inh inconclusive, Shiga toxin inh 109
Cc1ccc2cc(CCNC(=O)c3ccco3)c(=O)[nH]c2c1	Cycloheximide cs 31, Shiga toxin inh 63 (no result: Pf growth 96h)
Cc1ccc(Cn2c(NS(=O)(=O)c3ccccc3)nc3ccccc32)cc1	Pf growth 96h inconclusive
COc1cc(C=O)cc(OC)c1OS(=O)(=O)c1ccc(NC(C)=O)cc1	Pf growth 96h 4.15µM

Bioassay records: PubChem, National Center for Advancing Translational Sciences (NCATS)
